PubChem BioAssay

Tests used:
[1] = system: Botulinum neurotoxin type F light chain protease (Clostridium botulinum); experiment: Botulinum neurotoxin type F light chain protease inhibition, multiplex microsphere flow cytometry, validation set (AID 588459); conditions: multiplex microsphere protease substrate cleavage assay, at 10 µM, active compounds read high
[2] = target: Botulinum neurotoxin type A (Clostridium botulinum) (UniProt P0DPI0); experiment: BoNT/A light chain protease inhibitors, biochemical, multiplex microsphere flow cytometry, validation set (AID 588460); conditions: at 10 µM, active compounds read high
[3] = target: Lethal factor (Bacillus anthracis) (UniProt P15917); experiment: Lethal factor protease inhibitors, Bacillus anthracis, multiplex microsphere cleavage assay, validation set (AID 588461); conditions: flow cytometry, at 10 µM, active compounds read high

Measured: inhibition

Chain of Lethal factor (Bacillus anthracis) (P15917 whole entry, looked up): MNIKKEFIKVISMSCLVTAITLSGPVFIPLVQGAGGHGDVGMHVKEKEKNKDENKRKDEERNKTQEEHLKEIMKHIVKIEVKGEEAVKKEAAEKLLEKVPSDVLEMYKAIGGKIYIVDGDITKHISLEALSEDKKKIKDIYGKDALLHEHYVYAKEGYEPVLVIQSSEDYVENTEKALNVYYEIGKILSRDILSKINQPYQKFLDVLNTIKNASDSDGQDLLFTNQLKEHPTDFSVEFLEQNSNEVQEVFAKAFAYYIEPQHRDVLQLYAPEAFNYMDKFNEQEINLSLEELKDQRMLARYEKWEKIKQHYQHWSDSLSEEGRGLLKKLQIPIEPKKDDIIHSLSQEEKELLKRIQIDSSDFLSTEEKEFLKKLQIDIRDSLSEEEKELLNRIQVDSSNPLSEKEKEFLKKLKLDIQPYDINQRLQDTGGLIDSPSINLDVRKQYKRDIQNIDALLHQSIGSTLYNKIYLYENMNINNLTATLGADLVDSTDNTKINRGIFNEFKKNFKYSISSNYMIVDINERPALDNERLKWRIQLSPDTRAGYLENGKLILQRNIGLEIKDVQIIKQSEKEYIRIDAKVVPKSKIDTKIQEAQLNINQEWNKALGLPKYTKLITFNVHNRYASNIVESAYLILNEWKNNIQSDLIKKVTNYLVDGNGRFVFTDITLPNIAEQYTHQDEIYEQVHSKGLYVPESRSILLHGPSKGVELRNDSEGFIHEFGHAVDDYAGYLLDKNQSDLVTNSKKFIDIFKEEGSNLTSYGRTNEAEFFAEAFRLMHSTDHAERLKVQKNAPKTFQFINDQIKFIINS
Chain of Botulinum neurotoxin type A (Clostridium botulinum) (P0DPI0 whole entry, looked up): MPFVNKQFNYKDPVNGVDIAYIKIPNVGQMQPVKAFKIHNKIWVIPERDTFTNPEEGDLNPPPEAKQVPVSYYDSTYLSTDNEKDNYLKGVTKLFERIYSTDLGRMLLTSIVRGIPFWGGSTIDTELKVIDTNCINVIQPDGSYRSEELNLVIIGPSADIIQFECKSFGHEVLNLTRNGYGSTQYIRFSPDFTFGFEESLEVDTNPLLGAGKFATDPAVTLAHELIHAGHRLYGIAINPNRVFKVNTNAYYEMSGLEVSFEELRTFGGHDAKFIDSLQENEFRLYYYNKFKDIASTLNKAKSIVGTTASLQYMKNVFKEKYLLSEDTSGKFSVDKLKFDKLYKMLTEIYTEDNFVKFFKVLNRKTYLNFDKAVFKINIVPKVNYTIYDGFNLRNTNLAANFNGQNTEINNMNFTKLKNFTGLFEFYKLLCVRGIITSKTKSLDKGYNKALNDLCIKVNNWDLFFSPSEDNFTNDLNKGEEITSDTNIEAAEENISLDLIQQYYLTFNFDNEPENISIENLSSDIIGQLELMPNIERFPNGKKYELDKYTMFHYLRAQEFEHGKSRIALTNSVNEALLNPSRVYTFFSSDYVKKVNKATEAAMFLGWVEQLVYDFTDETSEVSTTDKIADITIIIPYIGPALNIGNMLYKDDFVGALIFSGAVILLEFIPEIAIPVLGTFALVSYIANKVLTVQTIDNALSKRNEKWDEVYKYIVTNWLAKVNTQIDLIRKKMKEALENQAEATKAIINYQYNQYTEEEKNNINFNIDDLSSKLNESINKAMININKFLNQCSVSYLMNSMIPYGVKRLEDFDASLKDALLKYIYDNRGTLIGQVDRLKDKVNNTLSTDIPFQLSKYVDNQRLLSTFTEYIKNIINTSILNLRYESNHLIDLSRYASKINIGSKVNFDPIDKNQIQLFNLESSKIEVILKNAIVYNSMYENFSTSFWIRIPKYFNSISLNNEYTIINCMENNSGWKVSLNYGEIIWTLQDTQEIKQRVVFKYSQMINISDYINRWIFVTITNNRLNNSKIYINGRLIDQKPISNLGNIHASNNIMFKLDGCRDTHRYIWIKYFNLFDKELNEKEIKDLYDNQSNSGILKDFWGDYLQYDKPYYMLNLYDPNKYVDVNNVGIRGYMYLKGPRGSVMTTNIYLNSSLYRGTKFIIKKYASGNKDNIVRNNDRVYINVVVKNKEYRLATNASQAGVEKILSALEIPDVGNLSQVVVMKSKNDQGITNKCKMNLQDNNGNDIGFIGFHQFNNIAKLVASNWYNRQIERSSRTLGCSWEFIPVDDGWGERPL

Fc1ccc(-c2cc(-c3ccccc3)nc(-n3cccn3)n2)cc1
inactive: [1] -6.3% | [2] -0.2% | [3] 2.3%

CC(=O)N1CCN2C(=O)C1CCCC(=O)c1cc(C(C)C)ccc12 (stereo not given)
inactive: [1] -1.6% | [2] -1.6% | [3] -5.3%

CN(C)CCOC(c1ccccc1)c1ccccc1
inactive: [1] -0.7% | [2] 0.3% | [3] -5%

COC(=O)c1ccccc1OCCOCCOc1cccc2ccc(C)nc12
inactive: [1] 0.3% | [2] 3.8% | [3] -4%

CC(=O)[C@@]1(O)CC[C@H]2[C@@H]3CCC4=CC(=O)CC[C@]4(C)[C@H]3[C@@H](O)C[C@@]21C
inactive: [1] 2.3% | [2] -1.1% | [3] 1.8%

Cc1ccc(C(=O)N2CC3(C(C)C)CN(C(=O)c4ccc(C)cc4)CC(C(C)C)(C2)C3=O)cc1
inactive: [1] 5% | [2] -0.5% | [3] -2.5%

CCCNC(C)C(=O)Nc1ccccc1C (stereo not given)
inactive: [1] 0.2% | [2] 0.2% | [3] -4.8%

Cc1cccc2c(C(=O)O)cc(-c3cccnc3)nc12
inactive: [1] -2.3% | [2] -0.5% | [3] -6.1%

CC(C)NC(=O)C1(c2ccccc2)CCOCC1
inactive: [1] -2.6% | [2] -0.5% | [3] -2.6%

CC(CN1c2ccccc2Sc2ccccc21)N(C)C (stereo not given)
inactive: [1] -0.2% | [2] -1.5% | [3] -11.5%

COC(=O)[C@H]1[C@H]2C[C@@H]3c4[nH]c5cc(OC)ccc5c4CCN3C[C@H]2C[C@@H](OC(=O)c2ccc(N)cc2)[C@@H]1OC
inactive: [1] -4.7% | [2] -2.3% | [3] -32.8%

O=C(Nc1ccccc1)c1ccccc1CCc1ccccc1
inactive: [1] 0.9% | [2] -3.7% | [3] 3.9%

O=C(CCCN1C(=O)/C(=C\c2cccc(Br)c2)SC1=S)Nc1cccnc1
inactive: [1] -1.7% | [2] -0.3% | [3] 2.4%

CC(=O)C1=C(O)C(=O)OC1c1ccc(C)cc1 (stereo not given)
inactive: [1] 9.7% | [2] 1.4% | [3] -4.5%

CCC(C)NCCOc1ccc(C(C)(C)c2ccccc2)cc1 (stereo not given)
inactive: [1] -2% | [2] 0.7% | [3] -12.8%
